Bioassay records deposited in PubChem BioAssay by National Center for Advancing Translational Sciences (NCATS).
RORg inh: blocks mouse ROR gamma transcriptional activity | Drosophila S2 Gal4-RORgamma UAS-luciferase reporter, 20 h | Potency, µM (highest dose often 53.6 µM), usual class: inhibitors | actives 5.4% (n = 310,000) | AID 2551; also: nearly all actives have a fitted effect of over 60% in size
Target sequence (P51450 whole entry, looked up, the tested form may be a part): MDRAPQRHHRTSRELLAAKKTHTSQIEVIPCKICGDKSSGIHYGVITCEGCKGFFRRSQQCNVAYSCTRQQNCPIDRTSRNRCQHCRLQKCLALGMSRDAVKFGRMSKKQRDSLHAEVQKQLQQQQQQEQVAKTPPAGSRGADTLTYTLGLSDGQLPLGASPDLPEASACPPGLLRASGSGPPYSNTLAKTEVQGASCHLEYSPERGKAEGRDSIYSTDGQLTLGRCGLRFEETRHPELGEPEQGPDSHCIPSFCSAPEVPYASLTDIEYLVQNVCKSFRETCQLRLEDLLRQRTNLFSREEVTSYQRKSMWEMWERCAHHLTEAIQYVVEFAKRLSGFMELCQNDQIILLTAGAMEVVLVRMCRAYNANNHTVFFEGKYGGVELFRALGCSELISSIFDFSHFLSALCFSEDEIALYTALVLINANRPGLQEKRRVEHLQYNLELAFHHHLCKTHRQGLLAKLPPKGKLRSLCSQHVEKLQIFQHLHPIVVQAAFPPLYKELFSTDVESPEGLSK
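Using a luciferase readout, inhibitors were identified by reduced reporter activity in Drosophila cells coexpressing a copper-inducible Gal4–ROR gamma fusion and UAS-driven Photinus luciferase, incubated 20 hr after 700 uM copper sulfate.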
HepG2 viability: kills HepG2 cells in TGF-b inhibitor counter-screen; HepG2 CAGA-GFP viability, ATP luminescence, 18 h; Potency, µM (top dose mostly 46.1 µM), most hits filed as cytotoxic; AID 588856; actives 0.76% (n = 410,000)
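CellTiter-Glo luminescence gave cytotoxicity after 18 hours at 37 degrees C. The cells were HepG2 CAGA-GFP in 1% FBS DMEM, stimulated with 500 pg/mL TGF-beta after compound addition. %Activity was normalised to no-cell wells (complete cell-killing) and DMSO (no toxicity), and curves were fitted and classified.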
ATXN2 expr inh: reduces ATXN2 reporter expression in HEK-293 cells | actives 0.72% (n = 360,000) | HEK-293 ATXN2-luciferase reporter, luminescence, 24 h | Potency, µM (titrated, usually from 57 µM), actives largely listed as inhibitors; also: nearly all actives have a fitted effect of over 55% in size
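qHTS (up to 57 uM final) was run with 24 h compound exposure of reporter cells at 37 °C. Each well was multiplexed: SteadyGlo luminescence measured ATXN2-luciferase expression after a fluorogenic Gly-Phe-AFC viability readout (25 uM final).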
TGFb SMAD3 inh: TGF-b pathway inhibition; HepG2 CAGA-GFP TGF-b/SMAD3 reporter, GFP fluorescence, 18 h; TGF-beta stimulated, 500 pg/mL final; Potency, µM (highest dose often 46.1 µM), usual class: inhibitors; actives 1.2% (n = 410,000); AID 588855; also: nearly all actives have a fitted effect of over 65% in size
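Cell-based qHTS in HEPG2 carrying a CAGA-GFP Smad reporter; compounds added before 500 pg/mL final TGF-beta, 18 h incubation at 37 degrees C, GFP fluorescence quantified per cell by imaging cytometry.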
VP16 counter: Gal4-VP16 reporter inhibition counter-screen | Drosophila S2 Gal4-VP16 UAS-luciferase, luminescence, 20 h | Potency, µM (titrated, usually from 53.6 µM), actives largely listed as inhibitors | AID 2546 | actives 3.5% (n = 310,000);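 also: Gal4-VP16 expression switched on by copper sulfate through the metallothionein promoter; nearly all actives have a fitted effect of over 50% in size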
S2 tox: viability counter-screen for ATXN expression inhibitors | S2 cells (HEK-293 line with an ATXN2-luciferase reporter) viability, CellTiter-Fluor protease fluorescence, 24 h | Potency, µM (highest dose often 56.7 µM), usual class: cytotoxic | actives 0.49% (n = 400,000); also: nearly all actives have a fitted effect of over 40% in size
Large screens that a line does not name were inactive. Hits are enriched below; roughly 6.1% of the tested compounds scored in any of these assays. Calls follow the shape of the dose curve; as a rule, active = well fitted curve in the direction sought with a large enough effect; inconclusive = small, poorly fitted or top-dose-only effect, or another doubt; inactive = no such curve, though single readings can be large; an effect the other way counts as inactive or inconclusive.

S=c1[nH]c2ccccc2n1CCc1ccncc1	TGFb SMAD3 inh inconclusive (no result: RORg inh, VP16 counter)
CC1CCCCN1C(=O)NC12CC3CC(CC(C3)C1)C2 (centres undefined)	none
S=C(NCCSCc1ccc(Cl)cc1Cl)Nc1ccccc1	RORg inh 3.2µM, TGFb SMAD3 inh inconclusive, VP16 counter 4µM
Cc1ccccc1CN1CCc2nnc(C(C)NC(=O)C3CCN(C)CC3)n2CC1 (centres undefined)	none (no result: RORg inh, HepG2 viability, ATXN2 expr inh, TGFb SMAD3 inh, VP16 counter)
Cc1ccccc1NC(=O)/C=C/c1ccc([N+](=O)[O-])s1	RORg inh 4.47µM, HepG2 viability 7.94µM, ATXN2 expr inh 10µM, TGFb SMAD3 inh 7.08µM, VP16 counter 3.16µM, S2 tox 10µM
Cc1ccc(-n2c(NN)nc3ccccc3c2=O)c(C)c1	RORg inh inconclusive, VP16 counter 20µM
N#Cc1c(F)cccc1NCc1cccnc1	none
CC(=O)Nc1cccc(/C(C)=N/NC(=O)c2ccc(O)cc2)c1	RORg inh 11µM, VP16 counter inconclusive
COc1cccc(NC(=O)C2CCN(S(=O)(=O)c3cccc4nonc34)CC2)c1	none (no result: RORg inh, VP16 counter)
Cc1ccc(NC(=S)NCc2ccc(F)cc2)c(C)c1	RORg inh 5.62µM, VP16 counter 5.62µM
COc1ccc(OCCn2nnc3sc4c(c3c2=O)CCCC4)cc1	none (no result: RORg inh, VP16 counter)
Cc1cc(S(=O)(=O)NCc2ccncc2)c(C)cc1Br	TGFb SMAD3 inh inconclusive, VP16 counter 10µM
O=C(Nc1nccs1)c1cc(Cl)nc2ccccc12	RORg inh 18µM, VP16 counter inconclusive
Cc1c(Cl)ccc2sc(N3CCN(C(=O)C4CC4)CC3)nc12	TGFb SMAD3 inh 17.8µM, S2 tox inconclusive (no result: RORg inh, VP16 counter)
C[N+]1(C)CCN(CC(O)(c2ccccc2)C2CCCCC2)CC1 (centres undefined)	none (no result: RORg inh, HepG2 viability, ATXN2 expr inh, TGFb SMAD3 inh, VP16 counter)
CCOc1ccc(S(=O)(=O)c2cn(Cc3ccccc3C)c3ccc(OC)cc3c2=O)cc1	none (no result: RORg inh, VP16 counter)
Fc1cccc(/C=N/NC(=S)Nc2ccccc2Cl)c1	RORg inh 0.71µM, TGFb SMAD3 inh inconclusive, VP16 counter 1µM
C/C(=N\NC(=O)c1cccs1)C(C)(C)C	RORg inh 13µM, VP16 counter inconclusive
Cc1ccc(S(=O)(=O)Oc2ccc(C)cc2/C=N/N=C2\NC(=O)C(C)S2)cc1 (centres undefined)	RORg inh 13µM, VP16 counter 10µM
CC(=O)OC(/C(O)=C(\C#N)c1nc2ccccc2[nH]1)c1ccccc1 (centres undefined)	RORg inh 14.1µM, VP16 counter inconclusive
CC(C)(C)N(Cc1ccc2c(c1)OCO2)C(=O)/C=C\S(=O)c1ccccc1 (centres undefined)	HepG2 viability 18µM, ATXN2 expr inh 16µM, TGFb SMAD3 inh 11µM, S2 tox inconclusive (no result: RORg inh, VP16 counter)
Cc1ccccc1-c1ccc(CN2CCc3nnc(C(NS(C)(=O)=O)C(C)C)n3CC2)cc1 (centres undefined)	none (no result: RORg inh, HepG2 viability, ATXN2 expr inh, TGFb SMAD3 inh, VP16 counter)
Cc1cc(C2(c3ccc(O)c(C)c3)C(=O)Nc3ccccc32)ccc1O	ATXN2 expr inh inconclusive, VP16 counter 15.8µM, S2 tox inconclusive
N#Cc1cnn(-c2nc3sc4c(c3c(=O)[nH]2)CCCC4)c1N	RORg inh 2.82µM
Cc1ccc(CNC(=O)CS(=O)Cc2nc(-c3ccccc3C)oc2C)cc1 (centres undefined)	RORg inh 11.2µM
CC1(C2CCN(Cc3c[nH]c4ccccc34)CC2)NC(=O)N(CCN2CCOCC2)C1=O (centres undefined)	none (no result: RORg inh, HepG2 viability, ATXN2 expr inh, TGFb SMAD3 inh, VP16 counter)
CC(C)(C)c1ccccc1OCCCCCn1ccnc1	RORg inh 17.8µM, TGFb SMAD3 inh inconclusive, VP16 counter inconclusive
Cc1ccc(NC(=O)NCCOCCn2c(=O)oc3ccccc32)cc1C	TGFb SMAD3 inh inconclusive (no result: RORg inh, VP16 counter)
CCCS(=O)(=O)NCc1c(C)ncc2c1CCN(C(=O)c1cccc(C(F)(F)F)c1)C2	none (no result: RORg inh, HepG2 viability, ATXN2 expr inh, TGFb SMAD3 inh, VP16 counter)
Cc1ccc([N+](=O)[O-])cc1S(=O)(=O)N1CCn2cccc2C1c1ccccc1 (centres undefined)	S2 tox inconclusive (no result: RORg inh, VP16 counter)
CCCn1c(=O)c(C(=O)NCc2cccnc2)c(O)c2ccccc21	ATXN2 expr inh inconclusive
CC(C)n1c(Nc2ccccc2)nc2ccccc21	RORg inh inconclusive
CCn1c(Cc2ccc(OC)cc2)nc2ccccc21	RORg inh 11µM, VP16 counter 35µM
Cc1cc(C(=O)Nc2ccc(Br)cc2)c2ccccc2n1	S2 tox inconclusive (no result: ATXN2 expr inh)
O=C(Nc1cccc(Cl)c1)c1cc2c(=O)[nH]c3ccccc3c2s1	none (no result: RORg inh, VP16 counter)
O=C(N/N=C/c1ccccn1)c1cc([N+](=O)[O-])cc([N+](=O)[O-])c1	RORg inh 3.55µM, TGFb SMAD3 inh 4.47µM, VP16 counter 4.47µM, S2 tox inconclusive (no result: ATXN2 expr inh)
O=S(=O)(c1ccccc1)c1nc(-c2ccccc2)oc1NCc1cccnc1	none
O=C(NC(=S)Nc1ccc(N2CCOCC2)cc1)c1cccc(Cl)c1	RORg inh 2.5µM, TGFb SMAD3 inh inconclusive, VP16 counter 11µM
O=C(C[n+]1csc2ccccc21)c1ccc(O)c(O)c1	TGFb SMAD3 inh inconclusive (no result: RORg inh, ATXN2 expr inh, VP16 counter, S2 tox)
CC(=O)NC1[C@H](O)C[C@@](O)(C(=O)O)O[C@H]1[C@H](O)[C@H](O)CO (some centres undefined)	none (no result: HepG2 viability, ATXN2 expr inh, TGFb SMAD3 inh, S2 tox)
CCOC(=O)c1[nH]c2ccccc2c1NC(=O)c1c(F)cccc1F	S2 tox inconclusive (no result: RORg inh, VP16 counter)
CN(C)c1ccc(C(C[N+](=O)[O-])c2c(N)n(C)c(=O)n(C)c2=O)c(F)c1C#N (centres undefined)	RORg inh 6.31µM, HepG2 viability 11.2µM, TGFb SMAD3 inh inconclusive, VP16 counter 11.2µM (no result: ATXN2 expr inh, S2 tox)
CCOCCn1c(COc2ccccc2)nc2ccccc21	RORg inh inconclusive
Cn1c(=O)c(C#N)c(-c2ccc(F)cc2)c2cc(C(=O)c3cc(Cl)cc(Cl)c3O)cnc21	ATXN2 expr inh inconclusive, TGFb SMAD3 inh 17.8µM, VP16 counter 17.8µM
C/C(=N\Nc1nc(C)c(C)s1)c1ccc([N+](=O)[O-])cc1	RORg inh 11.2µM, ATXN2 expr inh 29.9µM, VP16 counter inconclusive (no result: S2 tox)
N#CC1=C(S)N(c2ccccc2)C2(CCCCC2)NC1=O	RORg inh 12.6µM, VP16 counter inconclusive, S2 tox inconclusive
CCOc1cc(/C=N/NC(=O)c2ccc(=O)n(C)c2)ccc1O	S2 tox inconclusive
